CHO-K1 Ca antag = M1 antagonist counterscreen hit in parental CHO-K1 cells; ATP-induced calcium, Fluo-8 fluorescence; inhibition, % at 3 µM; 360,000 tested, 0.6% active;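 active = inhibition above a per-plate cutoff, the plate's mean sample inhibition plus 3 SD, cut at about 24% in these data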;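 note: 0% = DMSO plus EC80 ATP and 100% = DMSO alone without ATP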
CHO-K1 Ca PAM = nonselective activator or artifact in parental CHO-K1 calcium assay | ATP EC20, Fluo-8 calcium fluorescence; 0% at ATP EC20, 100% at ATP max | activation, % at 3 µM | 360,000 tested, 0.02% active;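 active = activation above the run cutoff, the mean activation of all test compounds plus 3 SD, cut at about 40% in these data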;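 note: peak over basal fluorescence ratio in a 140 s read after ATP addition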
CHRM1 agonist = agonists of human M1 muscarinic receptor; activation, % at 3 µM; P11229; CHO-K1 hM1, Fluo-8 calcium fluorescence, agonist mode; 0% DMSO, 100% acetylcholine EC100; 360,000 tested, 0.33% active;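 active = activation above the run's mean compound activation plus 3 SD, cut at about 16% in these data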;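 note: peak over basal fluorescence ratio within a 140 s kinetic read after compound addition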
Target sequence (P11229 whole entry, looked up): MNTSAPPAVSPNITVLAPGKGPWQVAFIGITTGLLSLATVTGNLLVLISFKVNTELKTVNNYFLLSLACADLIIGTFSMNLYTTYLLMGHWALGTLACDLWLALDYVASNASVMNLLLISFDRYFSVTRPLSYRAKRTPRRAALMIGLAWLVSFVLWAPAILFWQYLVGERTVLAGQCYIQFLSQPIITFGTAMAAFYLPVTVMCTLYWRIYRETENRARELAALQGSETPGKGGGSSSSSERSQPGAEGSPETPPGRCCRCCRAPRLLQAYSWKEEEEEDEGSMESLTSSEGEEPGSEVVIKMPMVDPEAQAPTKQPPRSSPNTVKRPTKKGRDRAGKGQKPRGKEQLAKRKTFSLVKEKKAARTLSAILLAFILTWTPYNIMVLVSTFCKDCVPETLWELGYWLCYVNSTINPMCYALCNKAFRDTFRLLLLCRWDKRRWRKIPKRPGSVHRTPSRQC
CHRM1 antagonist = antagonists of human M1 muscarinic receptor. P11229. CHO-K1 hM1, Fluo-8 calcium fluorescence, ACh EC80 antagonist. inhibition, % at 3 µM. 360,000 tested, 1.3% active;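 active = percent inhibition above its own plate's cutoff, namely the mean of that plate's compound wells plus 3 SD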;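 note: peak over basal fluorescence ratio during 140 s after agonist addition; 0% = ACh EC80 plus DMSO and 100% = DMSO alone without agonist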
M1 ag parental = M1 agonist counterscreen hit in parental CHO-K1 cells; Fluo-8 calcium fluorescence; scaled to maximal ATP response, vehicle zero; activation, % at 3 µM; 360,000 tested, 0.48% active; AID 602248; in the data active = activation above about 15%;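 note: untransfected CHO-K1 host cells lacking M1 receptor as counterscreen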
CHRM1 PAM = human CHRM1 positive allosteric modulation | P11229 | CHO-K1 hM1, Fluo-8 calcium fluorescence, ACh EC20; 0% = ACh EC20, 100% = maximal ACh | activation, % at 3 µM | 360,000 tested, 0.088% active | AID 588819; in the data active = activation above about 19%, passing the limit was not always enough
* hit, by the source's call; . = no result given. Rows were chosen to be rich in hits. Some 2.3% of all compounds tested hit in one or more screens of this group.

SMILES	CHO-K1 Ca antag	CHO-K1 Ca PAM	CHRM1 agonist	CHRM1 antagonist	M1 ag parental	CHRM1 PAM
CC1CCN(CCOCCSc2ccc(Cl)cc2)CC1	27*	-8	-12	28	0	-26
N#Cc1cc2nc(O)c(O)nc2cc1[N+](=O)[O-]	-2	11	-3	-15	0	0
O=C(NCC(c1ccco1)N1CCCC1)c1ccccc1F (stereo unspecified)	-5	17	-7	-9	0	4
Cc1ccc(C(=O)N(Cc2ccccc2)C(C)(C)C)cc1C	10	4	-7	51*	0	-26
CCOC(=O)N1CCC(NC(=O)c2ccc(Cl)cc2)CC1	-1	2	-1	-4	0	5
O=C(NCCCN1CCCC1)Nc1ccccc1[N+](=O)[O-]	-2	12	-7	-11	0	11
CC1(C)CC(=O)c2ccc(OCc3ccc([N+](=O)[O-])cc3)cc2O1	30*	-20	-4	-8	0	1
CCCCn1nnnc1C1(C)CCC(=O)N1CCCN1CCOCC1 (stereo unspecified)	0	3	.	.	2	.
CN1CCN(C(=O)c2cc([N+](=O)[O-])ccc2Cl)CC1	-6	19	3	-25	0	19
O=C(Nc1ccccc1N1CCOCC1)c1ccccc1NS(=O)(=O)c1ccc(F)c(F)c1	24*	-6	14	-13	9	-1
Fc1ccc(Cn2cnc3ccccc32)cc1	-2	11	0	-6	1	6
O=c1c(O)c(-c2cccs2)oc2ccc(Cl)cc12	21	-11	144*	62*	77*	-35
Cc1ccccc1CC1(CO)CCCN(C(=O)CCCN2CCCCC2=O)C1 (stereo unspecified)	-2	-9	0	15	0	-4
Cc1ccc(-c2onc3ccc(C(=O)O)cc23)cc1	3	7	10	-1	19*	2
COc1ccc(S(=O)(=O)N2CCOCC2)cc1NC(=O)c1ccc(S(=O)(=O)N(C)c2ccccc2OC)cc1	-1	3	-7	11	1	-2
CCCC1C(=O)Nc2ccccc2N1C(=O)c1cccc(C)c1 (stereo unspecified)	2	8	-8	68*	2	-27
O=c1c2ccc([N+](=O)[O-])cc2ncn1CCOc1ccccc1	4	-1	-1	36*	6	-12
O=C(c1cccc(OC2CCN(Cc3cc(F)cc(F)c3)CC2)c1)N1CCCC1	18	-10	-5	2	0	6
Cc1cccn2c(=O)nc(SCC(=O)N3CCC(Cc4ccccc4)CC3)nc12	2	-12	20*	14	3	-3
CCOC(=O)C1CCCN(C/C=C/c2ccccc2[N+](=O)[O-])C1 (stereo unspecified)	-7	20	-7	28*	2	-16
Cc1ccc(S(=O)(=O)c2nc(S(=O)(=O)c3ccccc3)sc2N2CCN(C)CC2)cc1	-2	-14	-3	1	2	0
COc1ccc(C2/C=C\CN(C(=O)CC(C)(C)C)CC(=O)N2Cc2ccc(F)cc2)cc1 (stereo unspecified)	-12	17	-2	7	0	1
Cc1ccc(N/N=C(\C#N)C(N)=S)cc1C	7	-2	0	5	16*	1
CC(C)CC(=O)Nc1ccc(-c2nc3ccccc3c(=O)[nH]2)cc1	1	11	-7	-17	0	5
O=S(=O)(/N=C(/c1ccccc1)N1CCOCC1)c1ccc(F)cc1	5	-2	2	-17	0	16
SMILES	CHO-K1 Ca antag	CHO-K1 Ca PAM	CHRM1 agonist	CHRM1 antagonist	M1 ag parental	CHRM1 PAM
O=C(Nc1ccc(C(=O)NCCCN2CCCCC2)cc1)C1=CSCCO1	2	-11	-1	17	6	-6
O=C(CN1CCN(Cc2cccc(F)c2)CC1)Nc1ccccc1F	-6	8	-10	-10	2	3
Cc1cc(C)n(C(=O)N(c2ccccc2)c2ccccc2)n1	-12	-7	-5	2	0	3
COc1ccc(Cl)cc1NC(=O)CN(C)C(=O)c1ccc(-n2cncn2)cc1	-8	5	2	4	0	-1
CC(=O)OCc1ccc(C2=CC(=O)CC(C)(C)C2=O)cc1	24*	-13	3	-9	0	18
O=C(Nc1ncccc1O)c1ccc(Cl)c(S(=O)(=O)N2CCCCCC2)c1	0	-10	-1	-20	1	11
CC1CCCN(CCCNC(=O)c2ccc(CS(=O)(=O)c3c(Cl)cccc3Cl)o2)C1 (stereo unspecified)	-10	3	-5	57*	1	-21
CCN1C(=O)[C@H]2[C@@H](c3ccc(C)cc3)N[C@]3(CCCN(Cc4ccco4)C3=O)[C@H]2C1=O	-14	5	-3	-3	1	2
O=C(COC(=O)CNC(=O)c1ccco1)Nc1ncc(Cl)cc1Cl	-27	31	-2	-8	1	7
Cc1ccc(NC2=NC(c3ccc(F)cc3)n3c(nc(C)cc3=O)N2)c(C)c1 (stereo unspecified)	9	-4	-7	37*	0	-14
COC(=O)c1ccc(N2CCN(S(=O)(=O)c3ccc4ccccc4c3)CC2)c([N+](=O)[O-])c1	28*	2	0	23	0	-3
O=c1c2ccccc2nnn1Cc1nnc(-c2ccccc2Br)o1	-29	18	16*	-5	11	8
O=C(c1ccccc1)n1c(=O)cc[nH]c1=O	-9	15	0	-10	0	11
CC(=O)N/C(=C\c1ccccc1)C(=O)OCc1cccc(S(=O)(=O)N(C)C)c1	-3	-5	-2	2	15*	-6
CCOc1cc2c3c(c1)C1(C(=O)N3C(C)(C)C=C2C)C(C#N)=C(N)Oc2cc(O)ccc21 (stereo unspecified)	29*	3	-1	-7	0	8
O=C(CCN1CCOCC1)N1c2ccccc2Sc2ccc(Cl)cc21	-10	10	-8	100*	2	-29
COc1ccc(-n2nc(C(=O)N(C)C)nc2-c2ccccc2)cc1	-6	16	-3	-19	0	9
CCCCSc1nnc(-c2ccccc2NC(C)=O)c(=O)[nH]1	-14	9	-3	-4	0	7
COc1c(Br)cc(Br)cc1/C=N/NC(=O)c1ccncc1	1	3	-5	-3	15*	4
Cc1cc[n+](C(C)C(=O)c2ccc(-c3ccccc3)cc2)cc1 (stereo unspecified)	-10	22	-7	58*	1	-20
CC1CCN(CCCCOc2cccc(Br)c2)CC1	-7	15	-12	83*	1	-27
c1ccc(-c2csc3ncnc(NCC4COc5ccccc5O4)c23)cc1 (stereo unspecified)	23	17	-8	33	4	-16
